Drawing on PubChem BioAssay (NCATS), this text covers Potency for 13 molecules.

Records with an inconclusive call do not appear. A call without a number means that no potency is given here. The source made the active and inactive calls. Calls come from the whole dose curve.

The target in the experiment is Bile acid receptor (Homo sapiens) (UniProt Q96RI1). As to the kind of experiment: qHTS assay for small molecule antagonists of farnesoid X receptor signaling (AID 588526). Particulars: HEK293T FXR-UAS-bla, beta-lactamase ratio, antagonist mode; series mostly up to 76.7 µM. An excerpt: NIH Chemical Genomics Center [NCGC] U.S. Environmental Protection Agency [EPA] National Institutes of Environmental Health Sciences [NIEHS] National Toxicology Program [NTP] NCGC Assay Overview The farnesoid-X-receptor (FXR), a nuclear hormone receptor is highly expressed in liver, intestine, kidney and adrenal cortex. Natural ligands of FXR are the bile acids (Cholic acid, Chenodeoxy cholic acid etc). It is an important regulator of diverse metabolic pathways, including the bile acid homeostasis, lipid and glucose metabolisms. FXR regulates the expression of target genes by binding either as a monomer or as a heterodimer with RXR (retinoid X receptor). As FXR regulates a large number of target genes involved in bile acid, lipoprotein and glucose metabolisms, it is a potential pharmacological target for bile acid and lipid disorders. Thus screening environmental chemicals on FXR signaling can be used for the studies focused on metabolic syndrome, hepatic and intestinal toxicity etc.
Sequence of Bile acid receptor (Homo sapiens) (Q96RI1 whole entry, looked up): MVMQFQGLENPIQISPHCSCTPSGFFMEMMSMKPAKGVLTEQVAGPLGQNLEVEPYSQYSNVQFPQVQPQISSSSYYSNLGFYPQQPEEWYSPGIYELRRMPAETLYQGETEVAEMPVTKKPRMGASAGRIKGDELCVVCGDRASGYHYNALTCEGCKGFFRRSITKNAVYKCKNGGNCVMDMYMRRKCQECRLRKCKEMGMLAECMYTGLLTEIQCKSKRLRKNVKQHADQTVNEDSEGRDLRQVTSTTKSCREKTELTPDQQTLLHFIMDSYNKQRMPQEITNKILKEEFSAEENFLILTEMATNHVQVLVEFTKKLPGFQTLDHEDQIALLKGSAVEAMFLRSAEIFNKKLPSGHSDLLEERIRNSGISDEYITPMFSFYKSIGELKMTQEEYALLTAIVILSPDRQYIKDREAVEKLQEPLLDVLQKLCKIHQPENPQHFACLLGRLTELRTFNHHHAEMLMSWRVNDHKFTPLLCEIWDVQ
NCGC Assay Protocol Summary Using a beta-lactamase reporter-gene under control of Farnesoid X receptor (FXR) response element, a cell-based assay [GeneBLAzer FXR-UAS-bla assay developed by Invitrogen] was used to measure FXR ligands signaling. GeneBLAzer FXR-UAS-bla HEK293T cells were used with assay medium containing 10% dialyzed FBS. The assay was performed in clear bottom black Greiner 1536-well plates. Guggulsterone were used in the screen as the positive control. Library compounds were measured for their ability to inhibit the reporter gene activity. Compounds were screened in a titration series in 1536-well format. The fluorescence intensity (405 nm excitation, 460/530 nm emission) was measured using an EnVision plate reader. Data was normalized relative to Chenodeoxycholic acid (50 uM, 100%), and DMSO only wells (basal, 0%). Concentration-response titration points for each compound were fitted to the Hill equation yielding concentrations of half-maximal inhibition (IC50) and maximal response (efficacy) values. qHTS protocol for FXR beta-lactamase assay in antagonist mode [Step] [Parameter] [Value] [Description] 1. Reagent; 5 uL; 5000 cells/well 2. Incubation; 37 C for 5-7 hrs 3. Compounds; 23 nL; 0.59 nM to 92 uM 4. Controls (Guggulsterone, FXR antagonist); 23 nL, - One column of dose response, start 200 uM, 1:2 dilutions in duplicates 5. Agonist (Stimulator); 1uL; Chenodeoxycholic acid at 100 uM and 50 uM final concentrations 6. Incubation; 37 C for 16 hrs 7. Detection reagent; 1 uL of CCF4-dye 8. Incubation; RT for 2 hrs 9. Detection; Fluorescence; Envision plate reader
In general terms: In qHTS, concentration-response curves come from the screen itself.
With `O=C(O)CCCc1ccc(N(CCCl)CCCl)cc1`, the Potency result is “inactive”.

With `Nc1nc(N)nc(NC2CC2)n1`, the Potency result is “inactive”.

With `COC(=O)C(c1ccccc1)C1CCCCN1` (stereo not drawn), the Potency entry is “inactive”.

Take `CCC(C)(C)c1ccc(O)cc1`: the Potency entry is “inactive”.

With `CC(=O)N1CCN(c2ccc(OC[C@H]3CO[C@](Cn4ccnc4)(c4ccc(Cl)cc4Cl)O3)cc2)CC1`, the Potency is 44.7 µM (active).

For `COP(=S)(OC)SCN1C(=O)c2ccccc2C1=O`, the Potency result was “inactive”.

Turning to `C[C@]1(O)CC[C@H]2[C@@H]3CCC4=CC(=O)CC[C@]4(C)[C@@]3(F)[C@@H](O)C[C@@]21C`, the Potency entry was “inactive”.

Consider `Clc1ccc(C(c2ccc(Cl)cc2)C(Cl)(Cl)Cl)cc1`, for which the Potency result is “inactive”.

`C[C@]12CCC(=O)C=C1CC[C@@H]1[C@@H]2CC[C@]2(C)C(=O)CC[C@@H]12`: the Potency result is “inactive”.

As to `[N-]=[N+]=CC(=O)OC[C@H](N)C(=O)O`, the Potency result is “inactive”.

Regarding `Nc1ccccc1C(=O)O`, the Potency entry is “inactive”.

Take `CN1C[C@H](C(=O)N[C@]2(C)O[C@@]3(O)[C@@H]4CCCN4C(=O)[C@H](Cc4ccccc4)N3C2=O)C=C2c3cccc4[nH]cc(c34)C[C@H]21`: the Potency is 39.8 µM (active).

On to `O=P1(N(CCCl)CCCl)NCCCO1` (stereo not drawn), for which the Potency result is “inactive”.
